From PubChem BioAssay
For part of these data: Results with a measured potency or affinity are listed apart. The source made the active and inactive calls. Unless noted, how the calls were made is not given here.

Columns and labels:
[1] = target: Cell division control protein 42 homolog (Homo sapiens) (UniProt P60953); test: inhibition of fluorescent GTP binding to constitutively active Cdc42 – biochemical, multiplex bead flow cytometry, Bodipy-FL-GTP, dose response (AID 1333;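 active means fitted half-maximal concentration within the tested dose range, moderate curve steepness, a statistically real signal drop, and little compound fluorescence or tag-binding interference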)
[2] = target: Cell division control protein 42 homolog (Homo sapiens) (UniProt P60953); test: inhibition of fluorescent GTP binding to wildtype Cdc42 – biochemical, multiplex bead flow cytometry, Bodipy-FL-GTP, dose response (AID 1334;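 active means fitted half-maximal concentration within the tested range, moderate curve steepness, significant signal drop, and little compound fluorescence or bead-linkage interference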); settings: bead-based flow cytometry, Bodipy-FL-GTP binding to GST-Cdc42; at 100 µM (top of the series) unless noted
[3] = target: GTPase HRas (Homo sapiens) (UniProt P01112); test: Ras wt fluorescent GTP loading blockade – biochemical, wildtype, multiplex bead flow cytometry, dose response (AID 1335;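 active means fitted half-maximal concentration within 10 nM to 100 µM, steepness 0.5 to 2, significant signal drop, low assay interference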); settings: bead-based flow cytometry, Bodipy-GTP binding to GST-Ras; at 100 µM (top of the series) unless noted
[4] = test system: Ras-related protein Rab-7a (dog), GTP binding; test: blockers of fluorescent GTP binding to Rab7 – biochemical, wildtype, multiplex bead flow cytometry, dose response (AID 1336)
[5] = target: Ras-related C3 botulinum toxin substrate 1 (Homo sapiens) (UniProt P63000); test: inhibition of wildtype Rac1 nucleotide loading – biochemical, multiplex bead flow cytometry, dose response (AID 1340;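 active means dose curve with midpoint inside tested range, moderate steepness, plateau gap beyond fit error, low compound glow and bead-link interference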); settings: GST-Rac1 beads, Bodipy-FL-GTP binding; at 100 µM (top of the series) unless noted
[6] = target: GTPase HRas (Homo sapiens) (UniProt P01112); test: blockade of GTP loading onto mutant Ras – biochemical, activated mutant, multiplex bead flow cytometry, dose response (AID 1341;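 active means dose-response curve with midpoint inside the tested range, moderate steepness, significant amplitude and little compound fluorescence or bead-attachment interference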;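 further: GST-tagged constitutively activated Ras mutant immobilized on beads and multiplexed with other GTPases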)

Chain of Cell division control protein 42 homolog (Homo sapiens) (P60953 whole entry, looked up): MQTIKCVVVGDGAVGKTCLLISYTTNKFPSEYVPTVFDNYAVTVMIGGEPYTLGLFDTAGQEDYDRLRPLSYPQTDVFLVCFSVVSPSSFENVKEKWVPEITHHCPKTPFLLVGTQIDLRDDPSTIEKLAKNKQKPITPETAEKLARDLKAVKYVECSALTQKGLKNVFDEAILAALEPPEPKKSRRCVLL
Chain of GTPase HRas (Homo sapiens) (P01112 whole entry, looked up): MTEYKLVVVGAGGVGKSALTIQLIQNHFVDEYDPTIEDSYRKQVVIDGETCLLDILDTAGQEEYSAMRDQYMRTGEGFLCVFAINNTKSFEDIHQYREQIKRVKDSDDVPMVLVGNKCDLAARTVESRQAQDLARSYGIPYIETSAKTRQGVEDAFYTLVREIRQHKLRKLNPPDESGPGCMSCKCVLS

Structure (SMILES)	outcome [1]	fluorescence, percent of control (lower = inhibition) [2] [%]	GTP binding, percent of control [3] [%]	outcome [4]	GTP binding signal, raw median fluorescence (lower = inhibition) (MCF (arbitrary fluorescence units)) [5]	outcome [6]
O=C(CSc1n[nH]c(=O)[nH]c1=O)N/N=C/c1ccccc1	inactive	49.5	61.4	inactive	197	inactive
COc1cc2ccccc2cc1C(=O)NC(=S)Nc1cccc(C(=O)O)c1	inactive	33.8	83.3	inactive	174	inactive
COCCNc1nc(=S)[nH]c2cc(OC)c(OC)cc12	inactive	35.9	43.7	inactive	103	inactive
COc1ccc(-n2c(NC(=O)c3ccc(Br)o3)c(C#N)c3nc4ccccc4nc32)cc1	inactive	24.6	72.7	inactive	169	inactive
O=C(O)c1ccc(CSCc2cccc(Cl)c2)o1	inactive	57.3	81.4	inactive	30.1	inactive
Cc1cccc(Nc2nc(NCc3ccco3)c3ccccc3n2)c1	inactive	39.2	54.7	inactive	142	inactive
COc1cc2[nH]c(=S)nc(NC3CCCCCC3)c2cc1OC	inactive	26.4	60.9	inactive	148	inactive
CCOc1cccc(/C(O)=C2/C(=O)C(=O)N(CCOC)C2c2ccncc2)c1 (stereo not given)	inactive	46.9	57.7	inactive	0	inactive
O=C(N/N=C/c1c(O)n(Cc2ccccc2)c(=O)c2ccccc12)c1cccnc1	inactive	18.5	75.7	inactive	87	inactive
NS(=O)(=O)c1ccc(CCN2C(=O)/C(=C\c3ccc(Cl)cc3)SC2=S)cc1	inactive	29	76.5	inactive	242	inactive
Cc1cc(C)n2nc(C(=O)N3CCCC(CNS(=O)(=O)c4cccs4)C3)cc2n1 (stereo not given)	inactive	37.1	85.6	inactive	284	inactive
CCOc1ccc2c(c1)c(N=NC(=N)N)c(O)n2C	inactive	32.4	70.3	inactive	165	inactive
CC(=O)NC1CC2CCCC(C1)N2C(=O)Nc1ccc(Cl)c(C(F)(F)F)c1 (stereo not given)	inactive	91.1	146	inactive	174	inactive
Cc1ccc(NC(=S)NNC(=O)c2cn(C)nc2C)cc1	inactive	83.7	166	inactive	180	inactive
COc1ccc(C2=Nn3c(nnc3-c3ccccn3)SC2)cc1OC	inactive	34	44.4	inactive	112	inactive
C=CCn1c(SCC(=O)Nc2ccc3c(c2)OCO3)nnc1-c1cc(Br)ccc1O	inactive	66.9	84.9	inactive	108	inactive
O=c1nc2c(O)cccn2c2c1c(=O)[nH]c1ccccc12	inactive	33.4	44.6	inactive	93	inactive
CSc1nnc(C)c(/C=C/Nc2ccc(C)cc2)n1	inactive	74.9	144	inactive	155	inactive
CCOC(=O)c1cccnc1SCCc1ccccc1	inactive	125	155	inactive	95.5	inactive
COc1ccccc1OCc1cccc(C(=O)O)c1	inactive	64.9	92.8	inactive	42	inactive
COc1cc2[nH]c(=S)nc(NCCc3ccc(S(N)(=O)=O)cc3)c2cc1OC	inactive	36.7	81.9	inactive	268	inactive
CCCCOc1cccc(C#CC(=O)c2ccc([N+](=O)[O-])cc2)c1	inactive	59.2	182	inactive	128	inactive
Cc1cc(NC(=O)c2cccc(C(=O)Nc3cc(C)on3)n2)no1	inactive	40	86.3	inactive	296	inactive
Cc1nc2ccccn2c1-c1csc(Nc2cccc(O)c2)n1	inactive	35.4	80.4	inactive	216	inactive
Cc1n[nH]c(=S)c2nn(-c3ccccc3F)c(C)c12	inactive	48.5	62.5	inactive	179	inactive
CN(C)/C=C(\C#N)C(N)=C(C#N)C#N	inactive	38.1	82.8	inactive	259	inactive
CCc1ccc(Sc2cc(C(=O)O)c3ccccc3n2)cc1	inactive	57.8	86	inactive	31	inactive
O=C(O)C1CCCN1C(=O)OCc1ccccc1 (stereo not given)	inactive	108	188	inactive	235	inactive
COc1cccc(N=Nc2c(N)[nH]n3c(=O)c4c(nc23)CCCC4)c1	inactive	29.6	66.9	inactive	151	inactive
Fc1cccc(Nc2ncnc3[nH]ncc23)c1	inactive	30.9	72.3	inactive	177	inactive
